# Data: PubChem BioAssay (NCATS)
# Results filed as inconclusive are left out. Where a call stands in place of a potency, no number is given. Calls of active or inactive are those of the source. Calls come from the whole dose curve; as a rule, active = well fitted inhibition curve with a large enough effect; inconclusive = small, poorly fitted or top-dose-only effect; inactive = flat fitted curve, though single readings scatter.
# What was measured:
# Assay in all cases: qHTS profiling for inhibitors of Plasmodium falciparum proliferation (AID 504749); note: nearly all actives have a fitted effect of over 60% in size
# Conditions in all cases: P. falciparum in erythrocytes, SYBR Green DNA, 72 h; series mostly up to 28.7 µM
# CP325 = tested on: CP325
# Outline: (§1)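 Fluorescence of SYBR Green-bound parasite DNA, read at 485/535 nm, served as the growth measure. Infected erythrocytes were cultured with compound 72 h; artemisinin (0.29 uM) and DMSO wells defined the normalization range.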
# CP329 = tested on: CP329
# Outline: as §1
# CP335 = tested on: CP335
# Outline: as §1
# DFO2036 = tested on: DFO2036
# Outline: as §1
# Dd2 = tested on: Dd2
# Outline: as §1
# FAB9 = tested on: FAB9
# Outline: as §1
# DIV14 = tested on: DIV14
# Outline: as §1
# DIV17 = tested on: DIV17
# Outline: as §1
# DIV30 = tested on: DIV30
# Outline: as §1
# ECU = tested on: ECU
# Outline: as §1
# Potency is the fitted concentration of half-maximal effect.
SMILES,Potency (CP325),Potency (CP329),Potency (CP335),Potency (DFO2036),Potency (Dd2),Potency (FAB9),Potency (DIV14),Potency (DIV17),Potency (DIV30),Potency (ECU)
CCOc1nc2cccc(C(=O)O)c2n1Cc1ccc(-c2ccccc2-c2nn[nH]n2)cc1,inactive,inactive,inactive,inactive,inactive,inactive,,,,
CCN(CC)CCSC(=O)C(c1ccccc1)c1ccccc1,inactive,inactive,inactive,inactive,inactive,inactive,inactive,inactive,inactive,inactive
CCCCN(CCCC)CC(O)c1cc(Cl)cc2c1-c1ccc(Cl)cc1/C2=C/c1ccc(Cl)cc1 (stereo unspecified),42.6 nM (active),47.8 nM (active),23.9 nM (active),12.6 nM (active),8.9 nM (active),316 nM (active),,13.5 nM (active),6.7 nM (active),5.6 nM (active)
O=C1O[C@H]([C@@H](O)CO)C(O)=C1O,inactive,inactive,inactive,inactive,inactive,inactive,inactive,inactive,inactive,
O=C1NC(=O)[C@@]2(CCOc3ccc(F)cc32)N1,inactive,inactive,inactive,inactive,inactive,inactive,inactive,inactive,inactive,inactive
Cc1cc(C(C#N)c2ccc(Cl)cc2)c(Cl)cc1NC(=O)c1cc(I)cc(I)c1O (stereo unspecified),inactive,inactive,inactive,inactive,inactive,inactive,inactive,inactive,inactive,inactive
CCCCN(CCCC)CCCOC(=O)c1ccc(N)cc1,inactive,inactive,inactive,inactive,inactive,inactive,inactive,inactive,inactive,inactive
C[C@]12C[C@H](O)[C@H]3[C@@H](CCC4=CC(=O)CC[C@@]43C)[C@@H]1CC[C@@H]2C(=O)CO,inactive,inactive,inactive,,,,inactive,inactive,inactive,
Nc1ccc(S(=O)(=O)NC(=O)c2ccccc2)cc1,inactive,inactive,inactive,inactive,inactive,inactive,inactive,inactive,inactive,inactive
CCCn1cnc2c1c(=O)n(CCCCC(C)=O)c(=O)n2C,inactive,inactive,inactive,inactive,inactive,inactive,inactive,,inactive,inactive
CC(CN1c2ccccc2Sc2ccccc21)N(C)C (stereo unspecified),inactive,inactive,inactive,inactive,,inactive,inactive,inactive,inactive,inactive
O=C(O)c1ccccc1O,inactive,inactive,inactive,inactive,inactive,inactive,inactive,inactive,inactive,inactive
O=C(CCCN1CCN(c2ccccn2)CC1)c1ccc(F)cc1,inactive,inactive,inactive,inactive,inactive,inactive,,,inactive,inactive
CCC(=O)Nc1ccc(O)cc1,inactive,inactive,inactive,inactive,inactive,inactive,inactive,inactive,inactive,inactive
COc1ccc2c(c1)C(=O)N(CCc1ccc(S(=O)(=O)NC(=O)NC3CCCCC3)cc1)C(=O)C2(C)C,inactive,inactive,inactive,inactive,inactive,inactive,inactive,inactive,inactive,inactive
COC(=O)C1=C(C)NC(C)=C(C(=O)OC)C1c1ccccc1[N+](=O)[O-],inactive,inactive,inactive,inactive,inactive,inactive,inactive,,inactive,inactive
NCCNCCNCCNCCN,inactive,inactive,inactive,inactive,inactive,inactive,inactive,inactive,inactive,inactive
Nc1ccc(S(=O)(=O)Nc2nccs2)cc1,inactive,inactive,inactive,inactive,inactive,inactive,inactive,inactive,inactive,inactive
O=C(O)[C@@H]1CSCN1,inactive,inactive,inactive,inactive,inactive,inactive,inactive,inactive,inactive,inactive
O=C(O)CC(O)C(=O)O (stereo unspecified),inactive,inactive,inactive,inactive,inactive,inactive,inactive,inactive,inactive,inactive
Nc1ncnc2c1ncn2[C@@H]1O[C@H](CO)[C@@H](O)[C@H]1O,inactive,inactive,inactive,inactive,inactive,inactive,inactive,inactive,inactive,inactive
C#CCN(C)Cc1ccccc1,inactive,inactive,inactive,inactive,inactive,inactive,inactive,inactive,inactive,inactive
Cc1ccc(C(C)C)cc2c(C)ccc1-2,inactive,inactive,inactive,inactive,inactive,inactive,,inactive,,inactive
CC(=O)NC(Cc1ccccc1)C(=O)O (stereo unspecified),inactive,inactive,inactive,inactive,inactive,inactive,inactive,inactive,inactive,inactive
CCCCCCCCCCCCCCCCCCOCC(O)CO (stereo unspecified),inactive,inactive,,inactive,inactive,inactive,inactive,inactive,inactive,inactive
Cc1cc2c(cc1S(N)(=O)=O)S(=O)(=O)CCC2,inactive,inactive,,inactive,inactive,inactive,inactive,inactive,inactive,inactive
